# Bioassay records: PubChem, National Center for Advancing Translational Sciences (NCATS)
# In the library only some 10% were active in any assay of this set; here they are far more common.
# G9a block: qHTS Assay for Inhibitors of Histone Lysine Methyltransferase G9a; Potency, µM (top dose mostly 102 µM), inactives show at the highest dose activity, negative = inhibition, usual class: inhibitors; G9a H3K9 monomethylation, AlphaScreen, 2 h; AID 504332, 2011; Histone-lysine N-methyltransferase EHMT2 (Homo sapiens), Q96KQ7; 350,000 tested, 8.8% active; also: potency is read from the fitted curve at half-maximal effect; % is scaled to controls: 0 for no effect and ±100 for the full control effect; nearly all actives have a fitted effect of over 75% in size
#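 Quantitative HTS format: methyltransferase activity on a biotin-tagged H3K9 peptide is measured by AlphaScreen, using a rabbit anti-monomethyl-H3K9 antibody with streptavidin donor and anti-IgG acceptor beads. Final levels are 20 nM enzyme, 500 nM peptide, 20 uM SAM; 2 h RT.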
# Six1-Eya2 blk: qHTS Assay for Inhibitors of the Six1/Eya2 Interaction | Homeobox protein SIX1 (Homo sapiens) + Protein phosphatase EYA2 (Homo sapiens), … | AlphaScreen GST-Six1/His-Eya2 binding, biochemical; active compounds read low | activity change, % (concentration not given with the values) | 360,000 tested, 0.56% active; in the data active = activity change below about -65%; inconclusive = mostly about -30% to -63%; also: % is scaled to controls: 0 for no effect and ±100 for the full control effect
# Target sequence (O00167 whole entry, looked up): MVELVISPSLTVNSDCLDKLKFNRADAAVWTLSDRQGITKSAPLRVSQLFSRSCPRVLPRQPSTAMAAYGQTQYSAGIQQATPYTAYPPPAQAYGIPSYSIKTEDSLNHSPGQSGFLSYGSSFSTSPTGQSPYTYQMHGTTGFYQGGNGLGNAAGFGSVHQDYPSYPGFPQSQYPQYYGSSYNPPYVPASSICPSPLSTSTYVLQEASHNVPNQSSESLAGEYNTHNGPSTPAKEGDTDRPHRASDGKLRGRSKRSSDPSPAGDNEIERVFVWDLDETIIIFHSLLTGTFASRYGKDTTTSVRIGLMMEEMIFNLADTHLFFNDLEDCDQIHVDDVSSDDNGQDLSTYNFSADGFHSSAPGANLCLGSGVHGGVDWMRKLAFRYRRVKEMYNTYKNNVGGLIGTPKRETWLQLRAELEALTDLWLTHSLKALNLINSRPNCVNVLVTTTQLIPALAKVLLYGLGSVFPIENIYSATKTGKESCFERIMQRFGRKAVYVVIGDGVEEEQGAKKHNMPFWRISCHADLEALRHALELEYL
# Target sequence (Q15475 whole entry, looked up): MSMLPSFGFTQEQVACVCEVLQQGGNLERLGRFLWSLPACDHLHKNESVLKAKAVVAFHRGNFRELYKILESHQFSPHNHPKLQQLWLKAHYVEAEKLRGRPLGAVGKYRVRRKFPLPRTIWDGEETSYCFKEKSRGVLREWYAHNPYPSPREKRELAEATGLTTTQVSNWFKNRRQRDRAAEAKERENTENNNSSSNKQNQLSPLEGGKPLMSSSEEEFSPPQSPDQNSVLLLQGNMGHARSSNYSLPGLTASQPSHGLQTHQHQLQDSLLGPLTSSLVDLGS
#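 Homogeneous AlphaScreen proximity assay pairing GST-Six1 with His-tagged Eya2 (added as 5X mix: 250 nM and 500 nM) in 50 mM Tris pH 8.0, 300 mM NaCl, 1 mM TCEP. Glutathione donor and nickel acceptor beads; 1 h, 37 °C, dark.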
# JMJD2A Tudor: qHTS Assay for Inhibitors of JMJD2A-Tudor Domain. AlphaScreen JMJD2A-Tudor / H3K4me3 peptide binding. Lysine-specific demethylase 4A (Homo sapiens), O75164. 390,000 tested, 4.4% active. Potency, µM (top dose mostly 114 µM), for inactives: top-dose activity change, negative = inhibition, most hits filed as inhibitors; also: potency is read from the fitted curve at half-maximal effect; % is scaled to controls: 0 for no effect and ±100 for the full control effect; nearly all actives have a fitted effect of over 50% in size
# HP1b binding inh: HTS for Inhibitors of HP1-beta Chromodomain Interactions with Methylated Histone Tails; AlphaScreen HP1-beta / biotin-H3K9me3 peptide binding; Potency, µM (highest dose often 114 µM), for inactives: at the top dose activity change, negative = inhibition, usual class: inhibitors; 390,000 tested, 0.56% active; AID 540317, 2011; also: potency is read from the fitted curve at half-maximal effect; nearly all actives have a fitted effect of over 70% in size
#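 AlphaScreen: HP1-beta (50 nM) preformed 30 min with biotin-H3(1-18)K9me3 peptide (50 nM) in PBS pH 7.4, 0.01% Tween-20. Compound added for 30 min at RT, then streptavidin donor/nickel chelate acceptor beads (10 ug/mL) for 30 min.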
# BAZ2B inh: qHTS Assay for Inhibitors of BAZ2B; AID 504333, 2011; AlphaScreen BAZ2B-H3K14Ac peptide displacement; Potency, µM (top dose mostly 114 µM), for inactives: at the highest dose activity change, negative = inhibition, most hits filed as inhibitors; 360,000 tested, 4.4% active; Bromodomain adjacent to zinc finger domain protein 2B (Homo sapiens), Q9UIF8; also: potency is read from the fitted curve at half-maximal effect; % is scaled to controls: 0 for no effect and ±100 for the full control effect; nearly all actives have a fitted effect of over 60% in size
#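 AlphaScreen luminescence quantifies BAZ2B engagement of H3K14Ac peptide; the protein and biotinylated peptide are both at 50 nM final, buffer PBS pH 7.4 with 0.01% Tween-20, all steps at room temperature.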
# CtBP-E1A inh: qHTS Assay for Inhibitors of the CtBP/E1A Interaction; 340,000 tested, 0.49% active; AlphaScreen GST-E1A/His-CtBP binding, 1536-well; active compounds read low; activity change, % (test concentration not listed); CtBP / adenovirus E1A interaction (AlphaScreen); AID 651724, 2012; in the data active = activity change below about -65%; inconclusive = mostly about -30% to -63%; also: % is scaled to controls: 0 for no effect and ±100 for the full control effect
#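 In 5 uL wells, 23 nL compound meets equimolar GST-E1A and His-CtBP (5X stock 125 nM each) for 2 h, 37 °C. Beads (5X, 50 ug/mL) then 1 h, 37 °C, dark.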
# The depositor's hits bear a star; u = inconclusive; x = no result given; [ ] = dose if it differs, or a comment. Unless noted, calls follow the shape of the dose curve; as a rule, active = well fitted inhibition curve with a large enough effect; inconclusive = small, poorly fitted or top-dose-only effect; inactive = no such curve, though single readings can be large or run the other way.
SMILES,G9a block,Six1-Eya2 blk,JMJD2A Tudor,HP1b binding inh,BAZ2B inh,CtBP-E1A inh
CN(C)CCCNc1nc(-c2ccccc2)nc2ccccc12,79µM*,1,-16%,30%,8%,2
O=C(CN1CCN(c2ccccn2)CC1)N1CC(O)CO1 (stereo not given),-6%[59 µM],-2,3%,51%,-7%,-1
COc1ccc(CCNC(=S)N2CCN(S(=O)(=O)c3cccc(F)c3)CC2)cc1,50µM*,3,2%,10%,12%,-2
CC(Sc1ccccc1)C(=O)N1CCN(S(=O)(=O)c2ccccc2C(F)(F)F)CC1 (stereo not given),x,-1,1%,40%,-9%,4
CCOc1ccc(C=NNc2ccc(S(=O)(=O)Nc3ccccc3C(=O)O)cc2[N+](=O)[O-])cc1,x,u,22µM*,40µM*,x,u
O=C(COc1cccc(Br)c1)N/N=C1\CCSC1,-21%,2,71µM*,2%,-17%,15
CCN(CC)C(=O)Cn1cc(SCC(=O)Nc2ccccc2C)c2ccccc21,-15%[59 µM],x,-11%,56%,-10%,x
Cc1cccc(C)c1OCc1n[nH]c(=S)o1,2.2µM*,10,-28%,42%,-3%,0
O=S(=O)(c1ccccc1)c1nc(NC2CC2)sc1Cl,-21%,9,4%,54%,-17%,-7
S=c1[nH]nc(-c2ccc3ccccc3n2)n1-c1cc(Cl)cc(Cl)c1,u,-13,-29%,12%,-25%,-30
c1cc(OCCCN2CCCCC2)ccc1CN1CCCCC1,6%,21,-10%,15%,-16%,-6
C#CCOCCOCCOCCNc1nc(N2CCN(C(=O)CCCCCCCCCCNC(=O)Cn3cc(CCCCCN)nn3)CC2)nc(N2CCN(C(=O)CCCCCCCCCCNC(=O)[C@H](CO)n3cc(CCCCCN)nn3)CC2)n1,2%[2.33 µM],-8,u,3%,u,-12
CN1CCN(c2ccccc2NC(=O)c2ccc(-c3ccccc3[N+](=O)[O-])o2)CC1,u,u,56µM*,-31%,u,-30
Cc1nc(C(=O)NNC(=O)c2ccc(Cl)cc2)cs1,u,6,-10%,24%,1%,-7
CC(=O)c1cccc(S(=O)(=O)N2CCN(c3nc(-c4cccs4)nc4ccccc34)CC2)c1,x,x,-20%,19%,x,x
CN(Cc1cnccn1)C(=O)CC1C(=O)NCCN1Cc1cccc(F)c1 (stereo not given),x,3,-23%,16%,-6%,-2
C[C@@H]1C=C(C(=O)O)O[C@H](OCc2ccc(CO)cc2)C1,-126%[59 µM],-3,-14%,23%,-38%,-5
O=C1c2ccccc2C(=O)C1(CO)c1ccc(OC(F)F)cc1,-10%[59 µM],-1,-36%,-19%,u,-16
O=C(Oc1csc(=S)n1C(=O)c1ccccc1)c1ccccc1,1µM*,-11,35µM*,50µM*,u,8
CC1=NN(C(=O)c2ccccc2F)C(O)(c2ccc(Cl)cc2)C1 (stereo not given),3%,1,-33%,25%,50µM*,-8
CN(C)CCCN(C(=O)COc1ccc(Cl)cc1)c1nc2cc3c(cc2s1)OCCO3,50µM*,-7,u,-20%,-35%,-3
Cc1cnn(C(=O)c2cc(-c3ccccn3)nc3ccc(Cl)cc23)c1,u,-2,-15%,13%,56µM*,-10
O=C(NCc1ccccn1)c1ccccc1OCc1ccc(Cl)cc1Cl,61%[59 µM],6,16%,51%,11%,1
CCn1c(SCC(=O)N2CCN(C)CC2)nc2c1c(=O)n(C)c(=O)n2C,-6%[59 µM],-1,13%,32%,7%,3
CNC(=O)COC(=O)/C=C/c1nc2ccccc2s1,24%[59 µM],5,-11%,34%,-17%,-16
SMILES,G9a block,Six1-Eya2 blk,JMJD2A Tudor,HP1b binding inh,BAZ2B inh,CtBP-E1A inh
Cc1ccc(Cl)cc1NC(=O)CN1C(=O)NC(C)(C2CC2)C1=O (stereo not given),x,4,-15%,33%,x,1
COc1ccc(-c2nc3cccc(C)n3c2Nc2ccc(C)cc2)cc1,x,x,40µM*,-21%,x,x
COc1ccc(-c2nc(CS(=O)CC(=O)NC3CCCC(C)C3C)c(C)o2)cc1OC (stereo not given),56µM*,-1,-5%,27%,-4%,0
CC(C)CCN1C(=O)c2ccccc2CC1(C)C(=O)NC1CCCCC1 (stereo not given),1%[59 µM],x,1%,60%,-28%,x
COc1ccc(S(=O)(=O)N2CCC(N3CCN(Cc4ccccc4)C(=O)C3=O)CC2)cc1,-3%[59 µM],x,79µM*,20%,0%,x
O=S(=O)(N=C1C=CC(=NS(=O)(=O)c2ccccc2)c2ccccc21)c1ccccc1,x,1,x,x,x,3
O=C(CSc1ncnc2ccccc12)N1CCCC1,-19%,24,-12%,30%,-4%,-23
COc1ccc(CCNC(=O)CN2C(=O)NC3(CCc4ccccc43)C2=O)cc1 (stereo not given),13%[12.7 µM],-3,-7%,52%,-3%,x
COc1cc(/C=C/C(=O)Nc2cc(S(=O)(=O)N3CCOCC3)ccc2N2CCCC2)cc(OC)c1OC,10µM*,-1,-31%,u,-29%,0
CCCOc1cc(N)ccc1C(=O)OCCN(CC)CC,-4%[59 µM],3,-11%,34%,-5%,6
CC(=O)c1cccc(-c2ccnc3c2CC(C(=O)NCc2ccco2)O3)c1 (stereo not given),x,-2,x,x,x,-4
FC(F)(F)c1ccccc1N/N=C/c1cccnc1,u,-4,-21%,9%,-2%,6
COC(=O)C1=CN(c2cccc(OCc3ccccc3)c2)C(N)=C(C#N)C1c1cccc(OC)c1OC (stereo not given),x,-9,x,x,x,3
Nc1c2c(nc3ccc(Br)cc13)N(C1CCCCC1)CC2,3.5µM*,x,x,x,16µM*,x
O=C(CCNC(=O)c1ccccc1)Nc1cccnc1,-26%,14,45µM*,-1%,19%,-1
Cc1ccc(/C=C/C(=O)OCC(=O)NCc2ccccc2)o1,45µM*,-3,-13%,-10%,1%,0
Oc1c(Cl)cc(Cl)c2c1NCCC2,u,u,56µM*,50µM*,u,4
CCOC(=O)c1cc2occc2n1Cc1c(F)cccc1Cl,u,-2,-10%,4%,50µM*,6
